# Compound activity as filed in PubChem BioAssay.
# A selection: hits, their analogues and other compounds. The true share with any hit is near 10%.
# G9a inh: inhibitors of human histone lysine methyltransferase G9a; AID 504332; 350,000 compounds, 8.8% hits; G9a H3K9 monomethylation, AlphaScreen, 2 h; Potency, µM (series often up to 102 µM), without a hit: top-dose activity, negative = inhibition, actives largely listed as inhibitors; further: on the % scale 0 is the no-effect control and ±100 the full control effect; nearly all actives have a fitted effect of over 75% in size
#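 Quantitative HTS format: methyltransferase activity on a biotin-tagged H3K9 peptide is measured by AlphaScreen, using a rabbit anti-monomethyl-H3K9 antibody with streptavidin donor and anti-IgG acceptor beads. Final levels are 20 nM enzyme, 500 nM peptide, 20 uM SAM; 2 h RT.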
# GLS inhibitor: blocks human kidney-isoform glutaminase activity; O94925; GLS enzymatic activity, qHTS titration; Potency, µM (series often up to 45.5 µM), for the others: at the top dose activity change, negative = inhibition, usual class: inhibitors; 410,000 compounds, 0.21% hits; further: on the % scale 0 is the no-effect control and ±100 the full control effect
#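 Two-point fluorescence kinetic (t0, 30 min RT) for hKGA; glutamate detected via glutamate oxidase–HRP–Amplex Red. Substrate: 1 mM L-glutamine solution; buffer 45 mM KH2PO4, pH 8.2.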
# L3MBTL1 block: inhibitors of human L3MBTL1. Q9Y468. AlphaScreen L3MBTL1–H3K9me1 peptide binding. Potency, µM (highest dose often 57.1 µM), without a hit: at the top dose activity, negative = inhibition, usual class: inhibitors. 230,000 compounds, 0.66% hits. AID 485360; further: on the % scale 0 is the no-effect control and ±100 the full control effect; nearly all actives have a fitted effect of over 60% in size
# Target sequence (Q9Y468 whole entry, looked up): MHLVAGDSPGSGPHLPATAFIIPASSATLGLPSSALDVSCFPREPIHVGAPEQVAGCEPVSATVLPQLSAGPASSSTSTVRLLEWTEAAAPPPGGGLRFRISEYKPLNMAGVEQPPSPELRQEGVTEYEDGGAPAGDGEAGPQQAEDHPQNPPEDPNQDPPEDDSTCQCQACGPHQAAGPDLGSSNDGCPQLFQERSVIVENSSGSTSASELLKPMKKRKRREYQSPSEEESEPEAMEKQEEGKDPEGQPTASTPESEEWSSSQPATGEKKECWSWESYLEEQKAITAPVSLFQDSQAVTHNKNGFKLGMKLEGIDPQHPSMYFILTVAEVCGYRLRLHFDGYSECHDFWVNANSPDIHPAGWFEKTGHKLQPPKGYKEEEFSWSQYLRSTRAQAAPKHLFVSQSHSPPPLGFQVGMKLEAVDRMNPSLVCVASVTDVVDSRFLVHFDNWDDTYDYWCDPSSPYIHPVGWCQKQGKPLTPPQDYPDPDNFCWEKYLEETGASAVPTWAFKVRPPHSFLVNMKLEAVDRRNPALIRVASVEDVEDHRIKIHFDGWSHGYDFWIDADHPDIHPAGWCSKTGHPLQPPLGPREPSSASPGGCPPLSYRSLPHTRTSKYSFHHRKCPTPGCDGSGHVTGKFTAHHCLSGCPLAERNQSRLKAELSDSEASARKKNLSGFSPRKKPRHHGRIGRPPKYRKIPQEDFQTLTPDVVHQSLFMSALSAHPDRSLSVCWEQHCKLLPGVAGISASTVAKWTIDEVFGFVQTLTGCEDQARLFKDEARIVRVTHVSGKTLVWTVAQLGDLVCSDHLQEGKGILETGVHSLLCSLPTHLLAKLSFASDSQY
#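 L3MBTL1 50 nM + b-AHA-H3(1-15)K9me1 75 nM, 30 min RT; compound added, 30 min RT; streptavidin donor/Ni-chelate acceptor beads 10 ug/mL each final, 30 min RT dark; AlphaScreen read.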
# BAZ2B block: BAZ2B (human) inhibition | 360,000 compounds, 4.4% hits | AlphaScreen BAZ2B-H3K14Ac peptide displacement | AID 504333 | Potency, µM (top dose mostly 114 µM), inactives show at the highest dose activity change, negative = inhibition, actives largely listed as inhibitors; further: on the % scale 0 is the no-effect control and ±100 the full control effect; nearly all actives have a fitted effect of over 60% in size
#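 AlphaScreen displacement: compounds (up to 110uM) incubated 30 min at room temperature with a preformed 50 nM BAZ2B/50 nM biotinylated H3K14Ac peptide complex in PBS pH 7.4 with Tween-20. Donor and acceptor beads at 10 ug/mL final added, 20 min light-protected before reading.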
# JMJD2A Tudor: inhibitors of human JMJD2A Tudor domain; O75164; AlphaScreen JMJD2A-Tudor / H3K4me3 peptide binding; Potency, µM (top dose mostly 114 µM), for inactives: top-dose activity change, negative = inhibition, most hits filed as inhibitors; 390,000 compounds, 4.4% hits; further: on the % scale 0 is the no-effect control and ±100 the full control effect; nearly all actives have a fitted effect of over 50% in size
# HP1b chromo inh: blocks HP1-beta chromodomain binding to methylated histone tails | 390,000 compounds, 0.56% hits | P83916 | AlphaScreen HP1-beta / biotin-H3K9me3 peptide binding | Potency, µM (doses to about 114 µM), for the others: at the highest dose activity change, negative = inhibition, most hits filed as inhibitors; further: nearly all actives have a fitted effect of over 70% in size
#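 HP1-beta protein (50 nM final) preincubated 30 min at room temperature with biotinylated H3(1-18)K9me3 peptide (50 nM) in PBS pH 7.4, 0.01% Tween-20, then compound added for 30 min. AlphaScreen streptavidin donor/nickel chelate acceptor beads (10 ug/mL final), 30 min dark, luminescence read.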
# The depositor's hits bear a star; ? = inconclusive; / = not tested or not shown; [ ] = remark or other dose. The call rests on the fitted dose curve; in most records, active means well fitted curve in the direction sought with a large enough effect; inconclusive means small, poorly fitted or top-dose-only effect, or another doubt; inactive means no such curve, though single readings can be large; an effect the other way counts as inactive or inconclusive. Potency means the concentration at half of the fitted maximal effect.
SMILES,G9a inh,GLS inhibitor,L3MBTL1 block,BAZ2B block,JMJD2A Tudor,HP1b chromo inh
CN(Cc1ccccc1)C(=O)NC1CCCCC1,26%[59 µM],2%,-5%,45%,-2%,36%
COc1ccc(NC(=O)c2ccccc2[N+](=O)[O-])cc1,19%[59 µM],-14%,4%,3%,-8%,30%
Cc1cc(C(=O)NNc2ccc(F)cc2)no1,28µM*,-7%,5%,3%,-3%,37%
CCC[C@@H]1CC(C(=O)NC(C2O[C@H](SC)C(OP(=O)(O)O)[C@H](O)[C@H]2O)[C@H](C)Cl)N(C)C1 (stereo not given in full),/,-1%,/,/,/,/
CCc1cc2c(cc3c(=O)n(CC(=O)NC(C)C)nc(CC)n32)s1,-5%[59 µM],1%,/,4%,8%,42%
COc1ccc(CNCc2ccc(C(F)(F)F)cc2)cc1OC,79µM*,-11%,-4%,-17%,89µM*,-6%
Cc1ccc(NC(=O)c2ccco2)c(OCc2cc(=O)n3cc(C)sc3n2)c1,-5%[59 µM],4%,/,6%,4%,26%[57 µM]
COc1ccccc1/C(C)=N/NC(=O)c1nnn(-c2nonc2N)c1C(C)C,16%,?,/,-5%,20µM*,15%
O=c1[nH]c(/C=C/c2cccc([N+](=O)[O-])c2)c([N+](=O)[O-])c(=O)[nH]1,79µM*,13%,13%,13%,-4%,-6%
C=CCOc1ccc(/C(O)=C2/C(=O)C(=O)N(CCCn3ccnc3)C2c2ccco2)cc1 (stereo not given),20µM*,1%,-7%,50µM*,?,18%
Cc1ccc(NNC(=O)Nc2ccc(Cl)cc2)nn1,4µM*,13%,/,-23%,79µM*,?
O=C1c2ccccc2C(=O)N1Cc1nn2c(-c3ccc(Cl)cc3)nnc2s1,-1%,12%,2%,32%,-4%,30%
Cc1cc(C)c(C)c(OCC(O)CN2CCN(c3ccccn3)CC2)c1 (stereo not given),79µM*,0%,/,?,-26%,19%
COC(=O)c1ccccc1NC(=S)NC(=O)COc1ccccc1Cl,?,7%,-5%,5%,-12%,27%
Cc1[nH]c2ccccc2c1CCN(Cc1cccnc1)C(=S)Nc1ccc(F)cc1,?,1%,/,/,?,-8%
NC(=O)NC(=O)CSc1nnc(-c2ccc(Cl)cc2)n1CC1CCCO1 (stereo not given),-5%,3%,1%,1%,-9%,36%
Cc1ccccc1-c1nc2cc(NC(=O)COc3ccc(F)cc3)ccc2o1,6%[59 µM],-1%,/,-16%,-10%,44%
CCN1CCN(C(=O)c2ccc3c(c2)S(=O)(=O)c2ccccc2C3=O)CC1,50µM*,-7%,/,-31%,6%,38%
Cc1cccc(NC(=O)CNC(=O)CN2C(=O)NC3(CCc4ccccc43)C2=O)c1C (stereo not given),45µM*,4%,1%,4%,-6%,19%
COc1ccc(N/N=C(\C#N)C(=O)NCCc2ccc(OC)c(OC)c2)cc1,22µM*,?,-10%,?,?,10%
Cc1c(C(=O)OCC[N+]2(C)CCCCC2)oc2ccccc12,28µM*,2%,4%,-21%,-8%,-22%
COc1ccc(NC(=O)Cn2ccn(-c3ccc(F)c(F)c3)c(=O)c2=O)cc1Cl,-20%[59 µM],-27%,/,-12%,-20%,16%
CC(=O)Nc1ccc(Nc2ncnc3c2c(-c2ccccc2)cn3-c2ccc(C)c(Cl)c2)cc1,2%[59 µM],7%,/,-12%,-29%,-2%
COc1ccc(/C=N/N2CCN(C)CC2)cc1O,32µM*,-10%,-6%,15%,-14%,-6%
CCOC(=O)c1cccc(NC(=O)CC(c2ccc(F)cc2)N2Cc3ccccc3C2=O)c1 (stereo not given),-10%[59 µM],-4%,/,1%,-2%,31%
SMILES,G9a inh,GLS inhibitor,L3MBTL1 block,BAZ2B block,JMJD2A Tudor,HP1b chromo inh
CCc1cccc(-n2nnc(-c3nc(-c4ccc5c(c4)OCO5)no3)c2C)c1,-4%[59 µM],-10%,/,2%,3%,45%
CCc1ccc(CN(Cc2ccco2)C(=O)COc2ccc(Cl)cc2C)cc1,93%[59 µM],-9%,/,38%,18%,44%
O=C(c1ccccc1)N1CCN(c2ccc([N+](=O)[O-])cc2-n2cccc2)CC1,/,13%,/,28µM*,?,19%
Cc1cccc(C)c1N=C1NN=C(c2ccccc2F)CS1,?,-5%,-5%,0%,-22%,12%
COc1cccc(C(=O)Nc2nnc(S(=O)(=O)N3CCCc4ccccc43)s2)c1,?,16%,/,?,-33%,-20%
CCOC(=O)C1=C(C)N(c2ccc(C)c(C)c2)C(=O)/C1=C\c1ccco1,35µM*,-9%,-7%,32µM*,32µM*,-51%
C=CCNCCCCOc1ccccc1-c1ccccc1,-2%[59 µM],1%,5%,4%,2%,13%
CN(CC(=O)Nc1cccc(F)c1)C(=O)c1ccc(-c2ccc(Cl)cc2)o1,35µM*,-4%,/,?,?,6%
N#CC1=C(N)C(C#N)(C#N)[C@H](c2cccnc2)[C@H]2CN(C(=O)OCc3ccccc3)CC=C12,50µM*,5%,-14%,-21%,-9%,29%
Clc1ccc(OCc2cn3cccnc3n2)c2ncccc12,6%[12.7 µM],-2%,/,-5%,-16%,24%
Cc1csc(N/N=C/c2ccc([N+](=O)[O-])cc2)n1,-2%[59 µM],-9%,-9%,-9%,-27%,29%
O=C(OCC(=O)c1ccc(Cl)cc1Cl)c1ccccn1,/,0%,?,/,40µM*,28%
CC(C)c1ccc(S(=O)(=O)/N=C2\C=C(NS(=O)(=O)c3ccccc3)C(=O)c3ccccc32)cc1,6.3µM*,-9%,/,7.1µM*,28µM*,20µM*
Cc1ccc2nc(SCC(=O)Nc3ccc(F)c([N+](=O)[O-])c3)[nH]c2c1,?,1%,-6%,?,-31%,-3%
CC(C)CNC(=O)C1CCN(CC2CCCCC2)CC1,/,-3%,-1%,-4%[57.1 µM],79µM*,-29%
CCOc1cc(CNCc2ccccn2)ccc1OCC(=O)NC1CCCCC1,3%[12.7 µM],7%,/,79µM*,56µM*,1%
COc1cccc(Cn2c(=O)c(-c3ccccc3)nc3cnc(N4CCNCC4)nc32)c1,2%[0.501 µM],/,/,/,/,/
O=C(NN=C1c2ccccc2-c2ccccc21)c1ccccc1,10µM*,6%,3.2µM*,28µM*,-30%,35%
O=C(CSc1nc2c(cnn2-c2ccccc2)c(=O)[nH]1)N1CCOCC1,-46%[0.0925 µM],?,4%,-4%,-18%[11.4 µM],-4%
